Compound activity: PubChem, National Center for Advancing Translational Sciences (NCATS)
Most compounds without a hit are left out; they make up all but 12% or so of the library.
Sfp PPTase inh = qHTS Assay for Inhibitors of Bacillus subtilis Sfp phosphopantetheinyl transferase (PPTase) | Biochemical Sfp PPTase activity, qHTS | Potency, µM, actives largely listed as inhibitors | AID 1490, 2009 | 3.5% of 310,000 active | 4'-phosphopantetheinyl transferase ffp (Bacillus subtilis), Q9F4F7;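 further: the enzyme is Sfp with the accession as filed and its product quenches rhodamine fluorescence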
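Buffer: 50 mM Hepes-Na pH 7.6, 10 mM MgCl2, 0.01% Nonidet P-40, 0.01% BSA. Enzyme 15 nM, pre-exposed to compound 15 min; substrates then added and fluorescence change tracked over 30 min.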
HP1b binding inh = HTS for Inhibitors of HP1-beta Chromodomain Interactions with Methylated Histone Tails; Chromobox protein homolog 1 (Homo sapiens), P83916; AlphaScreen HP1-beta / biotin-H3K9me3 peptide binding; Potency, µM (doses to about 114 µM), hits mostly inhibitors; 0.56% of 390,000 active; AID 540317, 2011; further: nearly all actives have a fitted effect of over 70% in size
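Compound inhibition of the preformed complex between 50 nM HP1-beta and 50 nM biotinylated H3K9me3 peptide was read by AlphaScreen. Buffer was PBS pH 7.4 with 0.01% Tween-20. Incubations ran 30 min at room temperature, with 10 ug/mL donor/acceptor beads.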
BAZ2B block = qHTS Assay for Inhibitors of BAZ2B. Bromodomain adjacent to zinc finger domain protein 2B (Homo sapiens), Q9UIF8. AlphaScreen BAZ2B-H3K14Ac peptide displacement. Potency, µM (top dose mostly 114 µM), most hits filed as inhibitors. 4.4% of 360,000 active; further: nearly all actives have a fitted effect of over 60% in size
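BAZ2B 50 nM plus b-H3(5-23)K14Ac 50 nM, PBS pH 7.4/0.01% Tween-20, 30 min RT; compound added (max 110 uM), 30 min RT; streptavidin donor/Ni-chelate acceptor beads 10 ug/mL final, 20 min dark; AlphaScreen read.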
G9a block = qHTS Assay for Inhibitors of Histone Lysine Methyltransferase G9a | 8.8% of 350,000 active | G9a H3K9 monomethylation, AlphaScreen, 2 h | Potency, µM (series often up to 102 µM), hits mostly inhibitors; further: nearly all actives have a fitted effect of over 75% in size
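AlphaScreen read-out: biotin-H3K9 peptide (500 nM) methylation by 20 nM enzyme with 20 uM SAM, 2 h at room temperature after 15 min compound preincubation; anti-monomethyl H3K9 antibody plus donor/acceptor beads, 10 min dark.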
JMJD2A Tudor inh = qHTS Assay for Inhibitors of JMJD2A-Tudor Domain. Lysine-specific demethylase 4A (Homo sapiens), O75164. AlphaScreen JMJD2A-Tudor / H3K4me3 peptide binding. Potency, µM (highest dose often 114 µM), most hits filed as inhibitors. 4.4% of 390,000 active; further: nearly all actives have a fitted effect of over 50% in size
L3MBTL1 block = qHTS Assay for the Inhibitors of L3MBTL1. AlphaScreen L3MBTL1–H3K9me1 peptide binding. Potency, µM (titrated, usually from 57.1 µM), most hits filed as inhibitors. 0.66% of 230,000 active; further: nearly all actives have a fitted effect of over 60% in size
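Read-out is AlphaScreen signal from streptavidin donor and nickel chelate acceptor beads (10 ug/mL final each) bridging L3MBTL1 (50 nM) and biotinylated K9-monomethylated H3(1-15) peptide (75 nM), after 30 min compound exposure at room temperature.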
Numbers stand for hits; i = inactive; ? = inconclusive; nt = no result given; [ ] = dose if it differs, or a comment. The call rests on the fitted dose curve; in most records, active means well fitted curve in the direction sought with a large enough effect; inconclusive means small, poorly fitted or top-dose-only effect, or another doubt; inactive means no such curve, though single readings can be large; an effect the other way counts as inactive or inconclusive.

SMILES	Sfp PPTase inh	HP1b binding inh	BAZ2B block	G9a block	JMJD2A Tudor inh	L3MBTL1 block
O=C(/C=C/c1ccccc1O)c1ccccc1	nt	i	nt	nt	i	nt
CC(C)C(=O)Nc1ccc(C(=O)NNC(=S)NC(=O)c2ccccc2[N+](=O)[O-])cc1	i	i	i	i[12.7 µM]	i	i
C#CCOC(=O)CCCNc1ccc([N+](=O)[O-])cc1[N+](=O)[O-]	i	i	50µM	i	56µM	i
Cc1ccc(C(=O)Nc2cc(C(F)(F)F)ccc2-n2cncn2)o1	nt	i	i	i[12.7 µM]	i	i
COc1cc(NC(=O)CCCc2nnc3n(CC(C)C)c(=O)c4sccc4n23)cc(OC)c1	nt	i	i	i	i	nt
COC(=O)c1[nH]c2cc(OC)ccc2c1NC(=O)CCN1CCN(c2ccccc2)CC1	i	i	i	?	i	nt
N#C/C(=C\c1ccc(O)c(O)c1)C(=O)N1CCc2ccccc21	nt	?	8.9µM	6.3µM	16µM	?
CC[C@H](C)N	i	nt	nt	nt	nt	nt
Cc1ccc(NS(=O)(=O)c2ccc3c(c2)CCC(C)(C)O3)cc1C	nt	nt	nt	nt	i	nt
N=c1ccn2c(n1)O[C@@H]1[C@H](O)[C@H](CO)O[C@@H]12	i	nt	nt	nt	nt	nt
COc1ccc(C(=O)Nc2ccccc2C(=O)NCc2cccnc2)cc1OC	i	i	i	71µM	i	nt
COc1ccc2nc(/C=N/NC(=O)CCNC(=O)OC(C)(C)C)ccc2c1	i	i	i	32µM	i	nt
Cn1cccc1C(=O)N1CCC2(CCCN(c3ccc(-c4ccccc4)cc3)C2)CC1	i	nt	nt	i[12.7 µM]	nt	nt
Cc1ccc(-n2c(=O)c3c4c(sc3n(CC(=O)C(C)(C)C)c2=O)CCCCC4)cc1C	nt	i	i	i	i	nt
COCCCNCCC(CCC(C)C)c1ccc2c(c1)OCO2 (stereo not drawn)	i	?	?	?	20µM	i
O=C(N/N=C(\c1ccccc1)c1cccnc1)c1cc(O)ccc1O	?	nt	i	10µM	nt	nt
CCOc1ccccc1NC(=O)COC(=O)CN(C)S(=O)(=O)c1ccc(C)cc1	i	i	i	i	89.1µM	i
Cc1[nH]c(=S)sc1Cc1ccc(F)cc1	i	i	i	2µM	39.8µM	i
COc1cccc(-c2nc(S(=O)(=O)c3ccccc3)c(N3CCCCC3)o2)c1	nt	?	i	?	i	nt
CCn1c(CN2CCCCC2)nc2cc(NC(=O)c3cccc([N+](=O)[O-])c3)ccc21	nt	i	i	i	i	nt
O=c1cnc2cnc(Nc3ccccc3)nc2n1C1CC1	i	nt	nt	i[0.501 µM]	nt	nt
CCN(CC)CCOC(=O)CCc1cccc2ccccc12	i	i	?	7.94µM	28.2µM	i
CCCCC(=O)Nc1ccc(C(=O)NNC(=S)NC(=O)c2ccccc2[N+](=O)[O-])cc1	35.5µM	i	i	?	i	i
O=C(N/N=C/c1ccco1)c1ccc(NC(=O)c2ccc(Cl)cc2)cc1	i	i	i	i	i	nt
CCCCCOc1ccc(NC(=O)Cn2c(-c3nonc3N)nc3ccccc32)cc1	nt	i	i	?	i	nt
SMILES	Sfp PPTase inh	HP1b binding inh	BAZ2B block	G9a block	JMJD2A Tudor inh	L3MBTL1 block
CCNc1oc(COc2cccc(C)c2)nc1C#N	i	i	i	i	i	i
O=C(N/C(=C/c1ccc(Cl)cc1)C(=O)N1CCOCC1)c1ccccc1	i	i	i	i[12.7 µM]	i	nt
CN(C)c1ccc(C(CNC(=O)c2ccccc2Cl)N2CCCC2)cc1 (stereo not drawn)	nt	i	i	?	i	nt
O=C1CCC(C(=O)OCc2c(Cl)cccc2Cl)N1 (stereo not drawn)	i	i	i	i	i	i
O=C(OCCN1CCCCC1)c1ccccc1F	i	i	i	i[12.7 µM]	i	nt
COc1cccc(-c2ncnn2-c2sc3c(c2C#N)CCCCC3)c1OC	nt	i	i	i	i	nt
CC(C)c1ccc(NC(=O)C2CCN(C(=O)c3ccc(F)cc3)CC2)cc1	nt	i	i	i	i	nt
O=C1CCc2cc(S(=O)(=O)Nc3ccc(F)c(Cl)c3)ccc2N1	nt	nt	nt	nt	i	nt
COc1cccc(C(=O)/C=C/Nc2ccc(S(=O)(=O)Nc3cc(OC)nc(OC)n3)cc2)c1	i	i	?	79µM	i	nt
N#Cc1nc(Nc2cc(F)cc(F)c2)nc(Nc2cc(F)cc(F)c2)n1	nt	nt	nt	nt	i	nt
COc1ccc(C(=O)NCc2nnc(SCC(=O)c3ccccc3)n2C)cc1OC	nt	i	i	56µM	i	i
COc1cc(Br)c(Br)cc1N	i	i	i	i	i	3.55µM
CCc1nn2c(=O)cc(COC(=O)c3ccccc3NC(=O)c3cccs3)nc2s1	nt	i	i	i	i	nt
COc1ccccc1CNc1nc(-c2ccco2)nn1C(=O)c1cc(OC)c(OC)c(OC)c1	nt	i	i	?	i	nt
O=C(CNC(=O)C1CCCCC1)OCC(=O)c1ccc(C2CCCCC2)cc1	nt	i	nt	nt	i	nt
COc1ccccc1OCC(=O)Nc1ccc(N2CCOCC2)cc1N1CCOCC1	nt	i	i	?	89.1µM	i
COc1ccc(-n2c(-c3ccc(C)cc3)cc3c2CC(C)(C)CC3=O)cc1Cl	nt	?	5µM	10µM	32µM	nt
CC1CCN(S(=O)(=O)c2ccc(C(=O)Nc3nnc(-c4ccco4)o3)cc2)CC1	i	i	?	nt	i	nt
Cn1cc(P(=S)(N2CCOCC2)N2CCOCC2)cc1P(=S)(N1CCOCC1)N1CCOCC1	i	i	i	44.7µM	i	i
CCOC(=O)c1c(S(=O)(=O)NCC(=O)N(C)c2ccc(C)cc2)c(C)n(C)c1C	nt	i	?	i	i	nt
CC(=O)Nc1ccc(NC(=O)CC(C)n2ccc(C)n2)cc1 (stereo not drawn)	nt	i	i	i	i	nt
CC(=O)Nc1sc2c(c1C(c1ccc(Cl)cc1)N1CCOCC1)CCCC2 (stereo not drawn)	i	?	?	45µM	?	nt
CC[C@H](C)[C@H](NC(=O)[C@H](C)NC(=O)CNC(=O)[C@H](CCCCN)NC(=O)[C@H](CC(N)=O)NC(=O)[C@H](CO)NC(=O)CN)C(=O)N[C@H](C(=O)NCC(=O)N[C@@H](CC(C)C)C(=O)N[C@@H](CCSC)C(=O)O)[C@@H](C)CC	i	nt	nt	nt	nt	nt
COc1ccc2c(C)c(CC(=O)NCCc3ccccc3)c(=O)oc2c1OC	nt	i	i	i	i	nt
NCCCNC(=O)c1ccc(/C=N/O)nc1	70.8µM	i	22.4µM	2.82µM	8.91µM	i
CSc1cccc(NC(=O)C2CC(=O)N(Cc3ccccc3)C2)c1 (stereo not drawn)	i	i	i	44.7µM	i	nt
CC1=CC(C)(C)Nc2ccc(OC(=O)c3cccnc3)cc21	?	i	40µM	45µM	?	?
O=C1CSC(c2ccccc2F)N1CCN1CCCCC1 (stereo not drawn)	i	i	i	79µM	i	i
